Consider 40 compounds from PubChem BioAssay (NCATS).

Structures are written as SMILES. Records with an inconclusive call do not appear. Where a call stands in place of a potency, no number is given. Activity calls are given as the source filed them. Calls come from the whole dose curve; as a rule, active = well fitted cell-killing curve with a large enough effect; inconclusive = small, poorly fitted or top-dose-only effect; inactive = flat fitted curve, though single readings scatter.
Potency is the fitted concentration of half-maximal effect.

The nature of this assay: Cell Viability - NIH 3T3 (AID 541). Note: nearly all actives have a fitted effect of over 25% in size. The settings on record: NIH 3T3 cell viability, qHTS; activity change, negative = cytotoxicity: at 92.2 µM (top of the series). An excerpt: NIH Chemical Genomics Center [NCGC]
NIH Molecular Libraries Screening Centers Network [MLSCN]
National Institutes of Environmental Health Sciences [NIEHS]
National Toxicology Program [NTP]
We have developed a 1536-well cell-based assay for quantitative high throughput screening (qHTS) against a number of cell lines to determine in vitro cytotoxicity of small molecules. This particular assay uses the NIH 3T3 fibroblast cell line which is established from NIH Swiss mouse embryo.
NCGC Assay Protocol Summary:
The CellTiter-Glo luminescent cell viability assay (Promega) is a homogeneous method to measure the number of viable cells in culture. The end point readout of this assay is based on quantitation of intracellular ATP, an indicator of metabolic activity, using the luciferase reaction. Luciferase catalyzes the oxidation of beetle Luciferin to oxyluciferin and light in the presence of ATP. The luminescent signal is proportional to amount of ATP present.
Using the CellTiter-Glo luminescent cell viability assay, the amount of cellular ATP was measured in the NIH 3T3 cell line with complete culture medium following compound treatment for 40 hours. The assay was performed in opaque white Kalypsys 1536-well plates. In the screen, tamoxifen and doxorubicin were used as positive controls. Library compounds were measured for their ability to cause acute toxicity in the cell line, as reflected by a decrease in intracellular ATP levels, in a concentration-dependent manner. […] AC50 values were determined from concentration-response data modeled with the standard Hill equation.
qHTS protocol for CellTiter Glo NIH 3T3 cellular assay
[Step] [Parameter] [Value] [Description]
1. Reagent; 5 uL; 1000 NIH 3T3 cells/well
2. Time; 5 hr; 37 °C incubation
4. Controls; 23 nL; Tamoxifen 0.34 uM to 100 uM & Doxorubicin 0.02 nM to 100 uM
5. Time; 40 hr; 37 °C incubation
6. Reagent; 5 uL; CellTiter Glo reagent
7. Time; 20 min; Room Temperature
8. Detection; Luminescence; Viewlux plate reader
Keywords: cell viability, cytotoxicity, NIH 3T3 cell line, luminescence, NTPHTS, NTPHTS_NCGC, NIEHS, EPA, DSSTox, MLSMR, MLSCN, NIH Roadmap, qHTS, NCGC
On the technique in general: Quantitative high-throughput screening tests each substance at several concentrations.
With `CN1CSC(=S)N(C)C1`, the Potency is 1.26 µM (active).
For the compound `Cc1cccc(N)c1C`, the Potency result was “inactive”.
Consider `O=C(O)c1cc(Cl)ccc1Cl`, for which the Potency result is “inactive”.
The same measure, in the same setting: to `CC(Cl)CCl` (stereo not given) belongs “inactive”.
Consider `Clc1ccc(C(Cl)(Cl)Cl)c(Cl)c1`, for which the Potency entry was “inactive”.
In the case of `ClC(Cl)(Cl)C(Cl)(Cl)Cl`, the Potency entry was “inactive”.
`CC(C)(COCC1CO1)COCC1CO1` (stereo not given): the activity change, negative = cytotoxicity is -105% (active).
For the compound `CC(C)[C@]12CC(=O)[C@H](C)[C@H]1C2`, the Potency result is “inactive”.
The same measure, in the same setting: to `CC(Cl)(Cl)Cl` belongs “inactive”; to `Brc1ccc(Oc2ccc(Br)cc2Br)c(Br)c1`, “inactive”.
With `Cc1ccc(OP(=O)(Oc2ccc(C)cc2)Oc2ccc(C)cc2)cc1`, the Potency result was “inactive”.
Consider `c1ccc(NNc2ccccc2)cc1`, for which the Potency entry was “inactive”.
With `Clc1cc(Cl)c(Cl)c(Cl)c1`, the Potency entry is “inactive”.
Regarding `Oc1ccc(Cl)c(Cl)c1Cl`, the Potency result is “inactive”.
As to `COC(C)(C)C`, the Potency result is “inactive”.
Regarding `CCCN(CCC)c1c([N+](=O)[O-])cc(C(F)(F)F)cc1[N+](=O)[O-]`, the Potency entry is “inactive”.
Consider `Cc1ccc2c(c1N)C(=O)c1ccccc1C2=O`, for which the Potency is 25.1 µM (active).
Consider `CN(C)C(=O)Nc1ccc(Cl)cc1`, for which the Potency result is “inactive”.
Take `Oc1cc(Cl)ccc1Cl`: the Potency entry was “inactive”.
Regarding `Clc1cccc(Cl)c1`, the Potency entry is “inactive”.
Consider `CC(=O)NNc1ccccc1`, for which the Potency entry was “inactive”.
Turning to `O=C(Cl)OCc1ccccc1`, the Potency entry is “inactive”.
For the compound `CC(C)(Cl)Cl`, the Potency result is “inactive”.
As to `CC[N+](=O)[O-]`, the Potency result is “inactive”.
As for `BrC(Br)Br`, the Potency entry is “inactive”.
For the compound `N#CC(Cl)(Cl)Cl`, the Potency result is “inactive”.
With `CCCCCCCCCCCOC(=O)c1ccccc1C(=O)OCCCCCCCCCCC`, the Potency entry was “inactive”.
Turning to `CCN(CC)N=O`, the Potency entry was “inactive”.
For the compound `Nc1ccc(-c2ccc(N)c(Cl)c2)cc1Cl`, the Potency is 15.8 µM (active).
Still for that read-out and setting: to `CCCC[N+](=O)[O-]` belongs “inactive”.
On to `O=[N+]([O-])c1cccc2c([N+](=O)[O-])cccc12`, for which the Potency entry was “inactive”.
Regarding `CCCCC#N`, the Potency entry was “inactive”.
As for `Nc1ncc([N+](=O)[O-])s1`, the Potency result was “inactive”.
The same measure, in the same setting: to `N#C/C(N)=C(/N)C#N` belongs “inactive”.
Still for that read-out and setting: to `Nc1ccc(Cc2ccc(N)c(Cl)c2)cc1Cl` belongs “inactive”; to `Nc1cccc(Cl)c1`, “inactive”.
Same read-out and setting: to `CCCCNC(=O)n1c(NC(=O)OC)nc2ccccc21` belongs 5.01 µM (active).
In the case of `O=[N+]([O-])c1ccccc1O`, the Potency entry was “inactive”.
`O=C(Cc1ccccc1)OCc1ccccc1`: the Potency entry is “inactive”.
Turning to `O=C(O)CCl`, the Potency result was “inactive”.
